{"source": "PubChem BioAssay", "key": {"[1]": {"test": "viability loss in pontine glioma line – cell-based, SU-DIPG-XXV, MIPE5.0, CellTiter-Glo, qHTS, dose response (AID 1347065; cut-off not given, nearly all actives have AC50 up to about 26 µM;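 further: cells exposed to compound for 48 hours before ATP readout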)", "details": "CellTiter-Glo ATP luminescence"}, "[2]": {"test": "JHH-DIPG-1 glioma cell viability, MIPE5.0 library, CellTiter-Glo luminescence, qHTS (AID 1347067; cut-off not given, nearly all actives have AC50 up to about 26 µM;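 further: cells exposed to compound for 48 hours before readout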)", "details": "JHH-DIPG-1 glioma viability, CellTiter-Glo ATP luminescence"}, "[3]": {"test": "SU-DIPG-XXV glioma cell viability, MIPE5.0 library, qHTS (AID 1347068; cut-off not given, nearly all actives have IC50 up to about 30 µM)"}, "[4]": {"test": "sensitizers of A549 cells to miR-34 induction, primary screen, imaging, A549 dox-inducible miR-34, nuclei and caspase counts (AID 1347080;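 active means compounds whose cell count with miR-34 switched on is under 0.7 times the count with it off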)", "details": "A549 miR-34 inducible, Hoechst nuclei count, 48 h"}, "[5]": {"test": "survival rescue of mitochondrial mutant cells in low glucose, primary screen, MELAS cybrids, Rieske KO mouse fibroblasts, CellTiter-Glo (AID 1508586;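 active means mean z-score across replicates of 1.96 or higher in either the MELAS or the Rieske mutant cell line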;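 further: z relative to plate mean and SD of compound and empty wells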)"}, "[6]": {"biological_target": "NAD(+) hydrolase SARM1 (Homo sapiens) (UniProt Q6SZW1)", "sequence (Q6SZW1 whole entry, looked up)": "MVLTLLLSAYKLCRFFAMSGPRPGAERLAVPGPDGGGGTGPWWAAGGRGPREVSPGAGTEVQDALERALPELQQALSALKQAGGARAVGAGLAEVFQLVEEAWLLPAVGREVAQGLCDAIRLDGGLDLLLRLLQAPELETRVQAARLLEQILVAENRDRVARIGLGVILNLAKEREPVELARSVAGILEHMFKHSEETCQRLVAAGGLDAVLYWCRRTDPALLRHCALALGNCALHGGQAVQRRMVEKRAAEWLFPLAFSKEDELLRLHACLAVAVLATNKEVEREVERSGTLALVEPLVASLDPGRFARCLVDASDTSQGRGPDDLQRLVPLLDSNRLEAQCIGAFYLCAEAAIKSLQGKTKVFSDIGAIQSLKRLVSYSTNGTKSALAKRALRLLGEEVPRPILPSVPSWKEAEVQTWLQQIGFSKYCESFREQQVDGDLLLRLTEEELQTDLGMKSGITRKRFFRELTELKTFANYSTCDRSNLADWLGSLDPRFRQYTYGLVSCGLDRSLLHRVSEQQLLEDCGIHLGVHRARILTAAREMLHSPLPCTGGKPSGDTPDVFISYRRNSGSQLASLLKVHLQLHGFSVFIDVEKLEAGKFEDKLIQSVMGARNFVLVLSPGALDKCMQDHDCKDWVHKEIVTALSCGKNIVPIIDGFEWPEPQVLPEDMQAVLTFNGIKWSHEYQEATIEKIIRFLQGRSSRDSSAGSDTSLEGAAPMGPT", "test": "SARM1 TIR NADase inhibitors, cell lysate, NAD-Glo luminescence (AID 1508614;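 active means compound whose remaining NAD level is above about 45 nM, limit read from the data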)", "details": "SAM-TIR HEK293T lysate NADase, at 1 µM, stronger effect = higher value"}, "[7]": {"biological_target": "Mitogen-activated protein kinase 7 (Homo sapiens) (UniProt Q13164)", "sequence (Q13164 whole entry, looked up, the tested form may be a part)": "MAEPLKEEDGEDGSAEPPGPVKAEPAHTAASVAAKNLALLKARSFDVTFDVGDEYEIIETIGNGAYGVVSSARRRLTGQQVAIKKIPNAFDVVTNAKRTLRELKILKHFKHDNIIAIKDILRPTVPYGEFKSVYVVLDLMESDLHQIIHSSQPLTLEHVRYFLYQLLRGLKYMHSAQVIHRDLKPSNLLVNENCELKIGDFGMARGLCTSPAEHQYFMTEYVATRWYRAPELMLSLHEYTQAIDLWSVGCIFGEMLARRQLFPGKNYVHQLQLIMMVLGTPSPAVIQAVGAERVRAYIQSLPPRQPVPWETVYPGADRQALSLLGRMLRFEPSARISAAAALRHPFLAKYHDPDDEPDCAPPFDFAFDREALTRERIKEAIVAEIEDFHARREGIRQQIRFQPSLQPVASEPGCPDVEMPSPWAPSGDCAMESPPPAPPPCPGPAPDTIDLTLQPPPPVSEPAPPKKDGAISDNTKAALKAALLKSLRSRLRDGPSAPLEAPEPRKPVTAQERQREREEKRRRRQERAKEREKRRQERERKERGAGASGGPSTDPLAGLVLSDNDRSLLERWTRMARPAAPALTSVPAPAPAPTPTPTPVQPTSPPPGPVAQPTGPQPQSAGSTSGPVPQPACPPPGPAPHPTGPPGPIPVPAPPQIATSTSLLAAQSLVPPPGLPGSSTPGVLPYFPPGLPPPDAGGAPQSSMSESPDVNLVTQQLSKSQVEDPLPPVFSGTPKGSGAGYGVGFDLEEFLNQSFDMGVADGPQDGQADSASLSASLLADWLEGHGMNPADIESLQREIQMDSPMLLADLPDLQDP", "test": "ERK5 transactivation activators in reporter cells, primary screen, cell-based, HTS (AID 1508626;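 active means luciferase signal above three times the same-plate solvent-only control wells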;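 further: luciferase driven by Gal4-ERK5 fusion binding five Gal4 sites before minimal TATA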)", "details": "HeLa Gal4-ERK5 transactivation, 18 h, at 5 µM, stronger effect = higher value"}, "[8]": {"test": "viability rescue of complex I mutant cybrids, primary screen, cell-based, galactose medium, ATP luminescence (AID 1645843;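 active means z-score of at least 1.8 in each of two replicates, scored against plate mean and spread of sample wells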;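 further: positive z means more ATP and so rescue of galactose-driven cybrid death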)", "details": "complex I mutant cybrid cells, 72 h, stronger effect = higher value"}, "[9]": {"test": "SU-DIPG-VI glioma cell viability, MIPE4.0 library, CellTiter-Glo luminescence, qHTS (AID 1347066; cut-off not given, nearly all actives have AC50 up to about 30 µM;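 further: cells exposed to compound for 48 hours before readout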)", "details": "CellTiter-Glo ATP luminescence"}, "[10]": {"test": "modifiers of HSF1 nuclear foci, imaging, Selleck Cancer Library (AID 1347162; in the data active means plate-normalised HSF1 focus index below about 0.46)", "details": "human cells, at 10 µM; SSMD: measured here: HSF1 foci SSMD mean; cell count: measured here: cell number; plate-normalised HSF1 focus index: stronger effect = lower value"}, "[11]": {"test": "ovarian cancer cell viability with rucaparib, profiling panel, oncology-focused library, rucaparib conditional (AID 1508598)", "details": "patient-derived ovarian cancer cells, CellTiter-Glo viability, 144 h, stronger effect = lower value"}, "[12]": {"test": "LFS_MB_P medulloblastoma growth inhibition, cell-based, chromothripsis tumors, cisplatin or BGB combos (AID 1671449; in the data active means inhibition above about 80%;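 further: cells exposed for 96 hours; 0% = vehicle DMSO and 100% = killing by high DMSO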)", "details": "LFS_MB_P medulloblastoma cells"}, "[13]": {"test": "HDN33 neuroblastoma growth inhibition, cell-based, chromothripsis tumors, cisplatin or BGB combos (AID 1671450; in the data active means inhibition above about 80%;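 further: cells exposed to compound for four days; 0% = vehicle DMSO and 100% = cell killing by high DMSO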)", "details": "HDN33 neuroblastoma cells, stronger effect = higher value"}, "[14]": {"test": "ICB984 medulloblastoma cell growth inhibition, synergistic combos for chromothripsis tumors, cisplatin or BGB combos (AID 1671451);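 further: cells exposed for 96 hours before readout; 0% = vehicle DMSO and 100% = killing by high DMSO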", "details": "ICB984 medulloblastoma cells, drug combinations, at 0.005 µM, stronger effect = higher value"}, "[15]": {"details": "stronger effect = lower value, cell number ratio, induced over uninduced"}, "[16]": {"details": "measured here: relative caspase fold change +Dox/-Dox"}, "[17]": {"details": "measured here: total cells with miR-34 induction, stronger effect = lower value"}, "[18]": {"details": "measured here: total cells without miR-34 induction"}, "[19]": {"details": "MELAS cybrid survival, CellTiter-Glo 48 h, stronger effect = higher value"}, "[20]": {"details": "Rieske KO mouse fibroblast survival, CellTiter-Glo 72 h"}}, "note": "Values joined by “and” are separate entries in the source; they are usually repeats but may differ in a detail not shown here. Equal values may be shown once. Inconclusive results are not listed. Active and inactive are the calls of the source.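 How the source made its calls, unless noted: active means normalized viability below 100% at a tested concentration; inactive means the rest.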", "data": [{"molecule": "Cc1ccc(S(=O)(=O)NC(=O)NN2CC3CCCC3C2)cc1", "note": "(configuration not stated)", "values": [{"measurement": "outcome", "setting": "[1]", "result": "inactive"}, {"measurement": "outcome", "setting": "[2]", "result": "inactive"}, {"measurement": "outcome", "setting": "[3]", "result": "inactive"}, {"measurement": "fold change", "setting": "[4]; [15]", "result": "0.889 (inactive) and 0.88 (inactive)"}, {"measurement": "fold change", "setting": "[4]; [16]", "result": "1.81 and 0.848 and 0.946"}, {"measurement": "cell count", "setting": "[4]; [17]", "result": "8400 and 8080 and 10300"}, {"measurement": "cell count", "setting": "[4]; [18]", "result": "9450 and 9180 and 11600"}, {"measurement": "z-score", "setting": "[5]; [19]", "result": "-0.361 (inactive) and -0.892 (inactive) and 0.121 (inactive)"}, {"measurement": "z-score", "setting": "[5]; [20]", "result": "0.53 and -0.111 and 0.139"}, {"measurement": "remaining NAD", "setting": "[6]", "result": "10 nM (inactive)"}, {"measurement": "luciferase signal", "setting": "[7]", "result": "36 AU (inactive)"}, {"measurement": "z-score", "setting": "[8]", "result": "0.595 (inactive)"}]}, {"molecule": "O=NN(CCCl)C(=O)NC1CCCCC1", "values": [{"measurement": "outcome", "setting": "[1]", "result": "inactive"}, {"measurement": "outcome", "setting": "[9]", "result": "inactive"}, {"measurement": "outcome", "setting": "[3]", "result": "inactive"}, {"measurement": "fold change", "setting": "[4]; [15]", "result": "0.819 (inactive) and 0.861 (inactive)"}, {"measurement": "fold change", "setting": "[4]; [16]", "result": "1.64 and 1.87"}, {"measurement": "cell count", "setting": "[4]; [17]", "result": "7170 and 7550"}, {"measurement": "cell count", "setting": "[4]; [18]", "result": "8750 and 8760"}, {"measurement": "SSMD", "setting": "[10]", "result": 0.27}, {"measurement": "cell count", "setting": "[10]", "result": 6620}, {"measurement": "plate-normalised HSF1 focus index", "setting": "[10]", "result": "1.01 (inactive)"}, {"measurement": "z-score", "setting": "[5]; [19]", "result": "-0.38 (inactive) and -0.0882 (inactive)"}, {"measurement": "z-score", "setting": "[5]; [20]", "result": "0.628 and -0.815"}, {"measurement": "viability", "setting": "[11]; at 0.000305 µM, OCI-C5x cells, with rucaparib 10 µM, 100% = cells with rucaparib alone", "result": "106% (inactive)"}, {"measurement": "viability", "setting": "[11]; at 0.000305 µM, OCI-C5x cells, without rucaparib", "result": "116% (inactive)"}, {"measurement": "viability", "setting": "[11]; at 0.000305 µM, OCI-P5x cells, with rucaparib 20 µM, 100% = cells with rucaparib alone", "result": "87.5% (active)"}, {"measurement": "viability", "setting": "[11]; at 0.000305 µM, OCI-P5x cells, without rucaparib", "result": "105% (inactive)"}, {"measurement": "viability", "setting": "[11]; at 0.00122 µM, OCI-C5x cells, with rucaparib 10 µM, 100% = cells with rucaparib alone", "result": "106% (inactive)"}, {"measurement": "viability", "setting": "[11]; at 0.00122 µM, OCI-C5x cells, without rucaparib", "result": "123% (inactive)"}, {"measurement": "viability", "setting": "[11]; at 0.00122 µM, OCI-P5x cells, with rucaparib 20 µM, 100% = cells with rucaparib alone", "result": "100% (active)"}, {"measurement": "viability", "setting": "[11]; at 0.00122 µM, OCI-P5x cells, without rucaparib", "result": "107% (inactive)"}, {"measurement": "viability", "setting": "[11]; at 0.00488 µM, OCI-C5x cells, with rucaparib 10 µM, 100% = cells with rucaparib alone", "result": "107% (inactive)"}, {"measurement": "viability", "setting": "[11]; at 0.00488 µM, OCI-C5x cells, without rucaparib", "result": "120% (inactive)"}, {"measurement": "viability", "setting": "[11]; at 0.00488 µM, OCI-P5x cells, with rucaparib 20 µM, 100% = cells with rucaparib alone", "result": "94.7% (active)"}, {"measurement": "viability", "setting": "[11]; at 0.00488 µM, OCI-P5x cells, without rucaparib", "result": "109% (inactive)"}, {"measurement": "viability", "setting": "[11]; at 0.0195 µM, OCI-C5x cells, with rucaparib 10 µM, 100% = cells with rucaparib alone", "result": "121% (inactive)"}, {"measurement": "viability", "setting": "[11]; at 0.0195 µM, OCI-C5x cells, without rucaparib", "result": "122% (inactive)"}, {"measurement": "viability", "setting": "[11]; at 0.0195 µM, OCI-P5x cells, with rucaparib 20 µM, 100% = cells with rucaparib alone", "result": "97.1% (active)"}, {"measurement": "viability", "setting": "[11]; at 0.0195 µM, OCI-P5x cells, without rucaparib", "result": "116% (inactive)"}, {"measurement": "viability", "setting": "[11]; at 0.0781 µM, OCI-C5x cells, with rucaparib 10 µM, 100% = cells with rucaparib alone", "result": "107% (inactive)"}, {"measurement": "viability", "setting": "[11]; at 0.0781 µM, OCI-C5x cells, without rucaparib", "result": "121% (inactive)"}, {"measurement": "viability", "setting": "[11]; at 0.0781 µM, OCI-P5x cells, with rucaparib 20 µM, 100% = cells with rucaparib alone", "result": "97.7% (active)"}, {"measurement": "viability", "setting": "[11]; at 0.0781 µM, OCI-P5x cells, without rucaparib", "result": "112% (inactive)"}, {"measurement": "viability", "setting": "[11]; at 0.313 µM, OCI-C5x cells, with rucaparib 10 µM, 100% = cells with rucaparib alone", "result": "113% (inactive)"}, {"measurement": "viability", "setting": "[11]; at 0.313 µM, OCI-C5x cells, without rucaparib", "result": "119% (inactive)"}, {"measurement": "viability", "setting": "[11]; at 0.313 µM, OCI-P5x cells, with rucaparib 20 µM, 100% = cells with rucaparib alone", "result": "103% (inactive)"}, {"measurement": "viability", "setting": "[11]; at 0.313 µM, OCI-P5x cells, without rucaparib", "result": "119% (inactive)"}, {"measurement": "viability", "setting": "[11]; at 1.25 µM, OCI-C5x cells, with rucaparib 10 µM, 100% = cells with rucaparib alone", "result": "115% (inactive)"}, {"measurement": "viability", "setting": "[11]; at 1.25 µM, OCI-C5x cells, without rucaparib", "result": "125% (inactive)"}, {"measurement": "viability", "setting": "[11]; at 1.25 µM, OCI-P5x cells, with rucaparib 20 µM, 100% = cells with rucaparib alone", "result": "90.9% (active)"}, {"measurement": "viability", "setting": "[11]; at 1.25 µM, OCI-P5x cells, without rucaparib", "result": "108% (inactive)"}, {"measurement": "viability", "setting": "[11]; at 5 µM, OCI-C5x cells, with rucaparib 10 µM, 100% = cells with rucaparib alone", "result": "118% (inactive)"}, {"measurement": "viability", "setting": "[11]; at 5 µM, OCI-C5x cells, without rucaparib", "result": "124% (inactive)"}, {"measurement": "viability", "setting": "[11]; at 5 µM, OCI-P5x cells, with rucaparib 20 µM, 100% = cells with rucaparib alone", "result": "97.4% (active)"}, {"measurement": "viability", "setting": "[11]; at 5 µM, OCI-P5x cells, without rucaparib", "result": "125% (inactive)"}, {"measurement": "remaining NAD", "setting": "[6]", "result": "10 nM (inactive)"}, {"measurement": "z-score", "setting": "[8]", "result": "-0.495 (inactive)"}, {"measurement": "inhibition", "setting": "[12]; at 0.5 µM, stronger effect = higher value", "result": "-24.1% (inactive) and -26.9% (inactive)"}, {"measurement": "inhibition", "setting": "[12]; measured here: combination with BGB IC20, at 0.005 µM", "result": "-12.9% and -1.3%"}, {"measurement": "inhibition", "setting": "[12]; measured here: combination with BGB IC40, at 0.005 µM", "result": "-38% and -34.1%"}, {"measurement": "inhibition", "setting": "[12]; measured here: combination with BGB IC40, at 0.05 µM", "result": "-45.8% and -16.7%"}, {"measurement": "inhibition", "setting": "[12]; measured here: combination with cisplatin, at 0.5 µM, stronger effect = higher value", "result": "-40% and -38.1%"}, {"measurement": "inhibition", "setting": "[12]; measured here: combination with cisplatin, at 5 µM, stronger effect = higher value", "result": "-6.56% and -25.7%"}, {"measurement": "inhibition", "setting": "[13]; BGB combo, at 5 µM", "result": "-29.5% and -15.3%"}, {"measurement": "inhibition", "setting": "[13]; at 0.5 µM", "result": "-27.8% (inactive) and -8.82% (inactive)"}, {"measurement": "inhibition", "setting": "[13]; cisplatin combo, at 5 µM", "result": "-16% and 13.3%"}, {"measurement": "inhibition", "setting": "[13]; measured here: with BGB IC20 combination, at 0.5 µM", "result": "-31.2% and -14.7%"}, {"measurement": "inhibition", "setting": "[13]; measured here: with cisplatin IC20 combination, at 0.5 µM", "result": "-22.8% and -17.6%"}, {"measurement": "inhibition", "setting": "[13]; single agent, at 5 µM", "result": "-25.6% and 2.38%"}, {"measurement": "inhibition", "setting": "[14]; BGB IC20 combo", "result": "-12.5% and 2.61%"}, {"measurement": "inhibition", "setting": "[14]; BGB IC40 combo", "result": "-25.1% and -35.2%"}]}]}
